Sampled rows, rich in hits. Any-hit rate of the full collection: about 19%.
TGFb SMAD3 inh: inhibitors of TGF-b signaling; hit rate 1.2% among 410,000; AID 588855; Potency, µM (titrated, usually from 46.1 µM), inactives show at the highest dose activity, negative = inhibition, usual class: inhibitors; HepG2 CAGA-GFP TGF-b/SMAD3 reporter, GFP fluorescence, 18 h; TGF-beta stimulated, 500 pg/mL final; further: potency means the concentration at half of the fitted maximal effect; on the % scale 0 is the no-effect control and ±100 the full control effect; nearly all actives have a fitted effect of over 65% in size
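Cell-based qHTS in HEPG2 carrying a CAGA-GFP Smad reporter; compounds added before 500 pg/mL final TGF-beta, 18 h incubation at 37 degrees C, GFP fluorescence quantified per cell by imaging cytometry.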
TDP1 inh: TDP1 (human) enzyme inhibition; recombinant TDP1, AlphaScreen DNA substrate cleavage; Potency, µM (series often up to 130 µM), for the others: at the top dose activity change, negative = inhibition, usual class: inhibitors; hit rate 0.28% among 350,000; further: potency means the concentration at half of the fitted maximal effect; on the % scale 0 is the no-effect control and ±100 the full control effect; nearly all actives have a fitted effect of over 40% in size
Target sequence (Q9NUW8 whole entry, looked up): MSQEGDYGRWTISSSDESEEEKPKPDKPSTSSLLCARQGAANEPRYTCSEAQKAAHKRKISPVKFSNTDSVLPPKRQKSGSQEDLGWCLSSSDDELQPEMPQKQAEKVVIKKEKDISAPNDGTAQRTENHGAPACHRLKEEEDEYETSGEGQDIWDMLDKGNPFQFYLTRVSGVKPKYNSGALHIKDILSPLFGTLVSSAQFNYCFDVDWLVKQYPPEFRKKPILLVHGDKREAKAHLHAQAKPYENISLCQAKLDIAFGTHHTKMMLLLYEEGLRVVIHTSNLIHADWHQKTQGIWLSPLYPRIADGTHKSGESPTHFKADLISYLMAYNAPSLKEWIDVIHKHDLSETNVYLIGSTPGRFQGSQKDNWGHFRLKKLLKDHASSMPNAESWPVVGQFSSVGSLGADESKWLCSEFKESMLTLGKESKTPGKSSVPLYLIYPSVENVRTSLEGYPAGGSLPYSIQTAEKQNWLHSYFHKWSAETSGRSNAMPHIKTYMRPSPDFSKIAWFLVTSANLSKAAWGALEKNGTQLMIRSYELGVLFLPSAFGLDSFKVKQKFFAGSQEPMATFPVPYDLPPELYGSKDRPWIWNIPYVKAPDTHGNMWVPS
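Steps: enzyme plus compound, 15 min RT; add biotin/phosphotyrosine-FITC oligonucleotide (15 nM final), react 5 min; add donor/acceptor beads (10 ug/ml final), 10 min; read AlphaScreen. Tdp1 at 1 nM final.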
DT40 TDP1 no CPT: qHTS for Inhibitors of human tyrosyl-DNA phosphodiesterase 1 (TDP1): qHTS in cells in absence of CPT. DT40 Tdp1-/- hTDP1 cells, no CPT, ATP luminescence, 48 h. Potency, µM (top dose mostly 46.2 µM), for the others: top-dose activity change, negative = growth inhibition, actives largely listed as inhibitors. hit rate 15% among 420,000; further: potency means the concentration at half of the fitted maximal effect; on the % scale 0 is the no-effect control and ±100 the full control effect; nearly all actives have a fitted effect of over 55% in size
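A cellular qHTS used chicken DT40 cells lacking endogenous Tdp1 but carrying stably transfected human TDP1. Compounds were applied without camptothecin, and cell growth kinetics were judged by ATP-dependent luminescence after ≥48 hr.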
HepG2 viability: kills HepG2 cells in TGF-b inhibitor counter-screen; HepG2 CAGA-GFP viability, ATP luminescence, 18 h; Potency, µM (highest dose often 46.1 µM), inactives show top-dose activity change, negative = cytotoxicity, actives largely listed as cytotoxic; hit rate 0.76% among 410,000; AID 588856; further: potency means the concentration at half of the fitted maximal effect
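CellTiter-Glo luminescence gave cytotoxicity after 18 hours at 37 degrees C. The cells were HepG2 CAGA-GFP in 1% FBS DMEM, stimulated with 500 pg/mL TGF-beta after compound addition. %Activity was normalised to no-cell wells (complete cell-killing) and DMSO (no toxicity), and curves were fitted and classified.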
IL1B secr inh: blocks inflammasome-driven IL-1 beta release. THP-1 LPS/ATP IL-1B secretion, AlphaLISA, 16 h; active compounds read low. activity change, % at 57.5 µM. hit rate 4.7% among 360,000. AID 743279; in the data active means activity change below about -50%; inconclusive means mostly about -30% to -49%; further: on the % scale 0 is the no-effect control and ±100 the full control effect
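THP-1 cells pretreated 1 hr with compounds (up to 57.5 uM final), then stimulated with LPS (250 ng/mL final) plus ATP (1.25 mM final); secreted IL-1B measured by AlphaLISA after 16 hr, decreased signal indicating inhibition.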
TDP1 cell CPT: DT40-hTDP1 cell growth loss with CPT | chicken DT40 Tdp1-/-;hTDP1 cells + 20 nM CPT, ATP luminescence, 48 h | Potency, µM (highest dose often 46.2 µM), without a hit: at the highest dose activity change, negative = growth inhibition, most hits filed as inhibitors | hit rate 12% among 420,000; further: potency means the concentration at half of the fitted maximal effect; on the % scale 0 is the no-effect control and ±100 the full control effect; nearly all actives have a fitted effect of over 55% in size
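Chicken DT40 Tdp1-/- cells complemented with human TDP1, 400 cells/well, exposed to compounds plus 20 nM camptothecin for at least 48 h at 37 C; viability read as ATP content by CellTiter-Glo luminescence.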
Starred values were filed as active, the others as inactive. Unless noted, the call rests on the fitted dose curve; in most records, active means well fitted curve in the direction sought with a large enough effect; inconclusive means small, poorly fitted or top-dose-only effect, or another doubt; inactive means no such curve, though single readings can be large; an effect the other way counts as inactive or inconclusive.

`CCCC[C@@H]1C[C@H]1C(NC(=O)c1cccs1)c1ccc(-c2ccccc2)cc1` (some centres undefined) gave TDP1 inh 3%.
For Cc1ccc(NC(=O)CSCC(=O)NCCc2ccccn2)c(C)c1 the results were TGFb SMAD3 inh 3%, TDP1 inh -3%, DT40 TDP1 no CPT 6%, HepG2 viability -30%, IL1B secr inh 22 and TDP1 cell CPT 5%.
Screening O=C(CN1C(=O)/C(=C/c2ccccc2F)SC1=S)NC1C=CS(=O)(=O)C1 (centres undefined) returned TGFb SMAD3 inh -6%, TDP1 inh -9%, DT40 TDP1 no CPT -13%, HepG2 viability 0%, IL1B secr inh -50* and TDP1 cell CPT -3%.
For COc1ccc(CC(=O)Nc2c3c(nn2C(C)(C)C)CS(=O)(=O)C3)cc1 the results were TGFb SMAD3 inh 2%, TDP1 inh 3%, DT40 TDP1 no CPT -1%, HepG2 viability -5%, IL1B secr inh 9 and TDP1 cell CPT 2%.
For COc1ccc(CCNS(=O)(=O)c2ccc(Cl)cc2)cc1OC the results were TGFb SMAD3 inh -10%, DT40 TDP1 no CPT -10%, HepG2 viability -13%, IL1B secr inh 0 and TDP1 cell CPT -28%.
For COc1ccccc1N(CC(O)Cn1c2ccccc2c2ccccc21)S(=O)(=O)c1ccccc1 (centres undefined) the results were TGFb SMAD3 inh inconclusive, TDP1 inh 3%, DT40 TDP1 no CPT inconclusive, HepG2 viability -33%, IL1B secr inh -101* and TDP1 cell CPT inconclusive.
For CCOc1ccc(NS(=O)(=O)c2ccc(-c3cnc(C4CC4)o3)cc2)cc1 the results were TGFb SMAD3 inh inconclusive, TDP1 inh 2%, DT40 TDP1 no CPT 9.2µM*, HepG2 viability -12%, IL1B secr inh 39 and TDP1 cell CPT inconclusive.
O=C(NN=Cc1ccc(F)cc1)C1CC1 was read as TGFb SMAD3 inh 15%, DT40 TDP1 no CPT 2%, HepG2 viability -10%, IL1B secr inh -1 and TDP1 cell CPT 2%.
For COc1ccc(-c2cc(C(F)(F)F)n3nc(C(=O)Nc4cc(C(F)(F)F)ccc4Cl)cc3n2)cc1OC the results were TGFb SMAD3 inh -10%, TDP1 inh 2%, DT40 TDP1 no CPT inconclusive, HepG2 viability -2% and TDP1 cell CPT 15%.
For COc1ccc(CCNC(=O)CCc2c(C)c3cc4c(C)coc4c(C)c3oc2=O)cc1OC the results were TGFb SMAD3 inh -27%, TDP1 inh 2%, DT40 TDP1 no CPT 8.2µM*, HepG2 viability -9% and TDP1 cell CPT 21µM*.
`COc1cc(C(c2nnnn2C2CCCC2)N2CCc3ccccc3C2)ccc1O` (centres undefined) gave TGFb SMAD3 inh 13%, TDP1 inh 2%, DT40 TDP1 no CPT 12µM*, HepG2 viability 2%, IL1B secr inh -6 and TDP1 cell CPT inconclusive.
Screening CN(C)S(=O)(=O)N1CCC(Oc2ccc(C(=O)NC3CCOC(C)(C)C3)cc2)CC1 (centres undefined) returned TGFb SMAD3 inh 2%, TDP1 inh 2%, DT40 TDP1 no CPT -15%, HepG2 viability -2%, IL1B secr inh 15 and TDP1 cell CPT -13%.
Screening CC1=NN(C(=O)COc2cc(C)ccc2C(C)C)C(O)(c2ccccc2)C1 (centres undefined) returned TGFb SMAD3 inh inconclusive, TDP1 inh -1%, DT40 TDP1 no CPT 26µM*, HepG2 viability -42%, IL1B secr inh -22 and TDP1 cell CPT 5.8µM*.
`Nc1[nH]c(C(=O)c2ccccc2)c(-c2ccc(Cl)c(F)c2)c1C(=O)NCCc1c[nH]c2ccccc12` gave DT40 TDP1 no CPT inconclusive, IL1B secr inh -9 and TDP1 cell CPT inconclusive.
For Cc1cc(C(=O)C(C)Sc2cccc[n+]2[O-])c(C)n1-c1ccc(Cl)cc1 (centres undefined) the results were TGFb SMAD3 inh 17%, TDP1 inh 5%, DT40 TDP1 no CPT 2.9µM*, HepG2 viability 5%, IL1B secr inh -101* and TDP1 cell CPT 2.9µM*.
